Results published in PubChem BioAssay.
Records with an inconclusive call do not appear. For some assays here: Entries with a potency or affinity are not part of this list. Activity calls are given as the source filed them.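 The calls were made as follows, unless noted: active = compounds killing one labelled cell type while sparing the other, by normalised counts and ratio limits, not self-fluorescent; inactive = the rest.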

Tests used:
[1] = differential killing of epithelial or mesenchymal cells, primary screen, imaging, PC-3E GFP, TEM4-18 mCherry, co-culture (AID 1345086); conditions: imaging cell counts, at 1 µM; for red/green cell ratio (normalised): actives lie on both sides, counts scaled to control wells, 1 = unselective;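 as to all read-outs here: cells exposed to compound for 72 h before imaging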;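 as to red/green cell ratio (normalised): normalised mesenchymal count divided by normalised epithelial count so high means epithelial killing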
[2] = target: Mitogen-activated protein kinase 7 (Homo sapiens) (UniProt Q13164); experiment: ERK5 transactivation activators in reporter cells, primary screen, cell-based, HTS (AID 1508626;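 active = luciferase signal above three times the same-plate solvent-only control wells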;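 also: luciferase driven by Gal4-ERK5 fusion binding five Gal4 sites before minimal TATA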); conditions: HeLa Gal4-ERK5 transactivation, 18 h, at 5 µM, stronger effect = higher value
Sequence of Mitogen-activated protein kinase 7 (Homo sapiens) (Q13164 whole entry, looked up, the tested form may be a part): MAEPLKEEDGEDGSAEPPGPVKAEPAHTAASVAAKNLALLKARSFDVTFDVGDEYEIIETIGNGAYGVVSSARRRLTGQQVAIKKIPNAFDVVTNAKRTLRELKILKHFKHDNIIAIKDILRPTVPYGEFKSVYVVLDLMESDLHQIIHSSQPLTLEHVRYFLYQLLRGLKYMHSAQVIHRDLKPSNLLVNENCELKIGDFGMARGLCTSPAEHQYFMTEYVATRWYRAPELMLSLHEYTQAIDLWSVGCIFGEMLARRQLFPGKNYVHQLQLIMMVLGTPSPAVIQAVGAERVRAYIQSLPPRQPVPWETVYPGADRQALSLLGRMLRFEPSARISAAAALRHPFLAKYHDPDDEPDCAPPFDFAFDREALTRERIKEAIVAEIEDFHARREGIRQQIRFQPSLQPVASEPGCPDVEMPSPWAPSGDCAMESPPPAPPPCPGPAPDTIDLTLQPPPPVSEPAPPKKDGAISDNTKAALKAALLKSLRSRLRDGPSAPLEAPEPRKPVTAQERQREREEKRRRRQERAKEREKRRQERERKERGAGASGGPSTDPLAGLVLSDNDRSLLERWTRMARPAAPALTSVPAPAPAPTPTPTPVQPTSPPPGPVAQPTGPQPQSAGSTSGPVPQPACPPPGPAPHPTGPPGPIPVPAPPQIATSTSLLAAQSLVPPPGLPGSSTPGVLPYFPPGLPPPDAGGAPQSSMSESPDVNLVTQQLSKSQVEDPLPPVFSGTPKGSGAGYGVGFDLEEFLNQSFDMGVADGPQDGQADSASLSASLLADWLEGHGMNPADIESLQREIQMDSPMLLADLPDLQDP

[3] = polyglutamine-triggered caspase-3 activation inhibitors, cell-based (AID 1583); conditions: polyglutamine-induced caspase-3 activation, cell assay; stronger effect = higher value;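 tested at 10 µM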
[4] = suppressors of polyQ aggregation in yeast, 75Q-TubU reporter (AID 1593); conditions: Yeast 75Q polyglutamine aggregation reporter
[5] = rescue of polyQ-huntingtin neuronal dysfunction in worms, whole organism, C. elegans mechanosensory neurons, N-terminal huntingtin (AID 1599); conditions: touch response, stronger effect = higher value
[6] = inhibitors of mitochondrial cytochrome c release, biochemical, purified mitochondria (AID 1603); conditions: stronger effect = lower value;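 also: mouse liver mitochondria challenged with calcium chloride; signal normalized to the plate average as 100%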
[7] = inhibitors of polyQ protein aggregation (AID 1604); conditions: polyglutamine-induced protein aggregation inhibition assay; stronger effect = higher value; tested at 2.5 µM
[8] = enhancers of glutamate uptake in motor neurons, MN-1 cell line (AID 1612); conditions: MN-1 motor neuron cells, stronger effect = higher value;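 also: tested at 1 µM final; 0% = mean of DMSO vehicle wells on each plate; positive means more glutamate uptake than control and negative means less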
[9] = reducers of polyQ inclusions in PC12 cells, cell-based, NGF-treated PC12, GFPQ80 (AID 1614); conditions: PC12 NGF-treated GFP-polyQ80 inclusion reduction;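 also: lower means fewer inclusions and 0 means no inclusions at all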
[10] = suppressors of polyglutamine aggregation in yeast, 75Q-TubH (AID 1616); conditions: S. cerevisiae 75Q-TubH polyglutamine aggregation suppression; stronger effect = higher value
[11] = mitochondrial permeability transition inhibitors (AID 1580; call rule not given here); conditions: isolated mitochondria, permeability transition inhibition
[12] = liver-stage malaria parasite growth inhibition, primary screen, cell-based, HepG2, luciferase luminescence, HepG2 viability (AID 624349; in the data active = parasite load remaining mostly below about 12%, no sharp cut-off; inactive = mostly above about 10%;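 also: 100% = mean of DMSO negative control wells on the same plate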); conditions: P. berghei liver stage in HepG2, luciferase luminescence, concentration not given here; parasite load remaining: stronger effect = lower value; viability: measured here: HepG2 viability without parasites
[13] = measured here: epithelial PC-3E GFP cell survival
[14] = measured here: mesenchymal TEM4-18 mCherry cell survival

O=c1cc(-c2ccccc2O)oc2cc(O)ccc12
red/green cell ratio (normalised) [1]: 1 (inactive) | normalised cell number [1, 13]: 0.97 | normalised cell number [1, 14]: 0.97 | luciferase signal [2]: 112 AU (inactive)

Cc1cc(O)c(C=O)c2c1C(=O)Oc1c(COC(=O)/C=C/C(=O)O)c(O)c(C(=O)O)c(C)c1O2
red/green cell ratio (normalised) [1]: 1.12 (inactive) | normalised cell number [1, 13]: 1.12 | normalised cell number [1, 14]: 1.25 | luciferase signal [2]: 16 AU (inactive)

O=C(O)/C=C/C=C/c1ccccc1
red/green cell ratio (normalised) [1]: 1.01 (inactive) | normalised cell number [1, 13]: 0.93 | normalised cell number [1, 14]: 0.93 | luciferase signal [2]: 64 AU (inactive)

CC(=O)O[C@H]1CC[C@@]2(C)C(C[C@@H](OC(C)=O)[C@]3(C)C2CC[C@@]2(C)[C@H](c4ccoc4)OC(=O)[C@H]4O[C@]423)C1(C)C (stereo partly specified)
red/green cell ratio (normalised) [1]: 1.12 (inactive) | normalised cell number [1, 13]: 1 | normalised cell number [1, 14]: 1.12 | luciferase signal [2]: 60 AU (inactive)

COc1cc(O)c(C(=O)/C=C/c2ccc(O)c(OC)c2)c(OC)c1
red/green cell ratio (normalised) [1]: 0.93 (inactive) | normalised cell number [1, 13]: 1.1 | normalised cell number [1, 14]: 1.02 | luciferase signal [2]: 60 AU (inactive)

CC(=O)Oc1cc2c(c(C)c1OC(C)=O)CC=C1[C@@]2(C)CC[C@@]2(C)C3C[C@](C)(C(=O)O)CC[C@]3(C)CC[C@]12C (stereo partly specified)
red/green cell ratio (normalised) [1]: 0.58 (inactive) | normalised cell number [1, 13]: 1.06 | normalised cell number [1, 14]: 0.62 | luciferase signal [2]: 48 AU (inactive)

COc1cc2oc3cc(OC)c(OC)c(CC=C(C)C)c3c(=O)c2c(OC)c1CC=C(C)C
red/green cell ratio (normalised) [1]: 0.95 (inactive) | normalised cell number [1, 13]: 1.02 | normalised cell number [1, 14]: 0.97 | luciferase signal [2]: 164 AU (inactive)

O=C(NC1CCCCC1)NC1CCCCC1
red/green cell ratio (normalised) [1]: 0.92 (inactive) | normalised cell number [1, 13]: 1.15 | normalised cell number [1, 14]: 1.06 | luciferase signal [2]: 60 AU (inactive)

COc1cc(O)c(C(=O)/C=C/c2ccc(OC)c(O)c2)c(OC)c1
red/green cell ratio (normalised) [1]: 1.01 (inactive) | normalised cell number [1, 13]: 0.89 | normalised cell number [1, 14]: 0.9 | luciferase signal [2]: 84 AU (inactive)

S=c1ccss1
red/green cell ratio (normalised) [1]: 1.04 (inactive) | normalised cell number [1, 13]: 1.15 | normalised cell number [1, 14]: 1.2 | luciferase signal [2]: 52 AU (inactive)

O=C(O)c1ccc2c(c1)OCO2
red/green cell ratio (normalised) [1]: 1.05 (inactive) | normalised cell number [1, 13]: 1 | normalised cell number [1, 14]: 1.05 | luciferase signal [2]: 48 AU (inactive)

COc1ccc2oc3ccccc3c(=O)c2c1
red/green cell ratio (normalised) [1]: 0.95 (inactive) | normalised cell number [1, 13]: 1.2 | normalised cell number [1, 14]: 1.14 | luciferase signal [2]: 88 AU (inactive)

COc1cc2c(cc1OC)-c1c(oc3cc(O)cc(O)c3c1=O)CO2
red/green cell ratio (normalised) [1]: 1.08 (inactive) | normalised cell number [1, 13]: 1.02 | normalised cell number [1, 14]: 1.09 | luciferase signal [2]: 16 AU (inactive)

O=C(O)c1cc(=O)c(O)c2c(O)c(O)c(O)cc2c1
red/green cell ratio (normalised) [1]: 0.85 (inactive) | normalised cell number [1, 13]: 1.11 | normalised cell number [1, 14]: 0.94 | luciferase signal [2]: 100 AU (inactive)

COc1ccc(-c2oc3cc(OC)c(OC)c(OC)c3c(=O)c2OC)cc1
red/green cell ratio (normalised) [1]: 1.04 (inactive) | normalised cell number [1, 13]: 1.02 | normalised cell number [1, 14]: 1.05 | luciferase signal [2]: 72 AU (inactive)

COc1ccc(-c2coc3c(O)c(O)c(OC)cc3c2=O)cc1
red/green cell ratio (normalised) [1]: 0.97 (inactive) | normalised cell number [1, 13]: 1.12 | normalised cell number [1, 14]: 1.09 | luciferase signal [2]: 88 AU (inactive)

CC1(C)C(=O)C=C[C@@]2(C)C1CC(=O)[C@]1(C)C2CC[C@@]2(C)[C@H](c3ccoc3)OC(=O)[C@H]3O[C@]321 (stereo partly specified)
red/green cell ratio (normalised) [1]: 1.47 (inactive) | normalised cell number [1, 13]: 0.82 | normalised cell number [1, 14]: 1.21 | luciferase signal [2]: 16 AU (inactive)

CC1(C)CC[C@]2(C(=O)O)CC[C@]3(C)C(=CCC4[C@@]5(C)CC[C@@H](O)C(C)(C)C5CC[C@]43C)C2C1 (stereo partly specified)
red/green cell ratio (normalised) [1]: 1 (inactive) | normalised cell number [1, 13]: 0.94 | normalised cell number [1, 14]: 0.95 | luciferase signal [2]: 16 AU (inactive)

COc1ccc(-c2coc3cc(O)ccc3c2=O)c(OC)c1
red/green cell ratio (normalised) [1]: 1.02 (inactive) | normalised cell number [1, 13]: 1.07 | normalised cell number [1, 14]: 1.08 | luciferase signal [2]: 60 AU (inactive)

COc1cc2oc3cc(OC)c(OC)c(CC=C(C)C)c3c(=O)c2c(O)c1CC=C(C)C
red/green cell ratio (normalised) [1]: 0.97 (inactive) | normalised cell number [1, 13]: 1 | normalised cell number [1, 14]: 0.97 | luciferase signal [2]: 72 AU (inactive)

CC(=O)O[C@H]1CC[C@@]2(C)C(C[C@@H](OC(C)=O)[C@@]3(C)C4=CC(=O)O[C@@H](c5ccoc5)[C@]4(C)CCC23)C1(C)C (stereo partly specified)
red/green cell ratio (normalised) [1]: 0.88 (inactive) | normalised cell number [1, 13]: 0.93 | normalised cell number [1, 14]: 0.82 | luciferase signal [2]: 28 AU (inactive)

O=c1cc(-c2ccc(O)cc2)oc2cc(O)ccc12
red/green cell ratio (normalised) [1]: 0.77 (inactive) | normalised cell number [1, 13]: 1.28 | normalised cell number [1, 14]: 0.98 | luciferase signal [2]: 180 AU (active)

O=c1cccc2ccc(O)c(O)c2c1O
red/green cell ratio (normalised) [1]: 1.04 (inactive) | normalised cell number [1, 13]: 0.98 | normalised cell number [1, 14]: 1.02 | luciferase signal [2]: 44 AU (inactive)

COc1cc(OC)c2c(=O)c(O)c(-c3ccc(OC)c(OC)c3)oc2c1
red/green cell ratio (normalised) [1]: 0.83 (inactive) | normalised cell number [1, 13]: 1.23 | normalised cell number [1, 14]: 1.02 | luciferase signal [2]: 64 AU (inactive)

O=c1ccn([C@@H]2O[C@H](COP(=O)(O)OP(=O)(O)OP(=O)(O)O)[C@@H](O)[C@H]2O)c(=O)[nH]1
inhibition [3]: -7.02% | score [4]: 1.5 | rescue above control [5]: 2.48 | cytochrome c release ratio [6]: 0.87 | inhibition of aggregation [7]: 60.6% | glutamate uptake change [8]: 11.8% | inclusion score [9]: 2 | aggregation suppression score [10]: 1.14 | red/green cell ratio (normalised) [1]: 1.18 (inactive) | normalised cell number [1, 13]: 0.94 | normalised cell number [1, 14]: 1.1 | luciferase signal [2]: 36 AU (inactive)

CC1(C)C(=O)[C@@H]2C[C@@]3(O)C4=CC(=O)O[C@@H](c5ccoc5)[C@]4(C)CCC3C(C)(C2=O)[C@H]1CC(=O)O (stereo partly specified)
red/green cell ratio (normalised) [1]: 1 (inactive) | normalised cell number [1, 13]: 1.01 | normalised cell number [1, 14]: 1.01 | luciferase signal [2]: 20 AU (inactive)

OC[C@H]1O[C@@H](O[C@H]2[C@H](O)[C@@H](O)[C@@H](O)O[C@@H]2CO)[C@H](O)[C@@H](O)[C@@H]1O
red/green cell ratio (normalised) [1]: 1.17 (inactive) | normalised cell number [1, 13]: 0.89 | normalised cell number [1, 14]: 1.04 | luciferase signal [2]: 32 AU (inactive)

C=CC(C1=CC(=O)C=CC1=O)c1ccccc1 (stereo unspecified)
red/green cell ratio (normalised) [1]: 0.88 (inactive) | normalised cell number [1, 13]: 1.13 | normalised cell number [1, 14]: 1 | luciferase signal [2]: 64 AU (inactive)

CC[C@@H](C(=O)[C@@H](C)[C@@H](O)[C@H](C)[C@@H]1O[C@@H]([C@@H](CC)C(=O)O)CC[C@@H]1C)[C@H]1OC2(C=C[C@@H](O)[C@]3(CC[C@@](C)([C@H]4CC[C@](O)(CC)[C@H](C)O4)O3)O2)[C@H](C)C[C@@H]1C (stereo partly specified)
EC50 [11]: 0.1 µM (active) | inhibition [3]: 40.3% | score [4]: 0.53 | rescue above control [5]: -3.48 | cytochrome c release ratio [6]: 1.06 | inhibition of aggregation [7]: 61.1% | glutamate uptake change [8]: -41.6% | aggregation suppression score [10]: 0.25 | parasite load remaining [12]: -5.04% (inactive) | viability [12]: 82% | red/green cell ratio (normalised) [1]: 0.65 (active) | normalised cell number [1, 13]: 0.55 | normalised cell number [1, 14]: 0.36 | luciferase signal [2]: 36 AU (inactive)

COc1cc(OC)c(C(C)=O)c(O)c1C
red/green cell ratio (normalised) [1]: 0.96 (inactive) | normalised cell number [1, 13]: 0.98 | normalised cell number [1, 14]: 0.94 | luciferase signal [2]: 32 AU (inactive)

Cc1c(S(=O)(=O)O)oc2c1C(=O)C(=O)c1c-2ccc2c1CCCC2(C)C
red/green cell ratio (normalised) [1]: 0.95 (inactive) | normalised cell number [1, 13]: 1.24 | normalised cell number [1, 14]: 1.18 | luciferase signal [2]: 48 AU (inactive)

CC1=CC(=O)C2C(C)(C)CCC[C@]2(C)[C@@]1(O)CCc1ccoc1 (stereo partly specified)
red/green cell ratio (normalised) [1]: 1.02 (inactive) | normalised cell number [1, 13]: 0.94 | normalised cell number [1, 14]: 0.96 | luciferase signal [2]: 128 AU (inactive)
